Screening data (PubChem)
HCV inhibitor – HCV inhibition; Huh7.5.1 HCVcc-Cre infection, luciferase reporter, 44 h; AID 651820; actives 3.4% (n = 340,000); Potency, µM (highest dose often 41.8 µM), actives largely listed as inhibitors; active = well fitted inhibition curve with a large enough effect; inconclusive = small, poorly fitted or top-dose-only effect, or another doubt; inactive = no such curve, though single readings can be large or run the other way
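After 44 h co-culture of compound, cells and HCVcc-Cre (~0.5 moi), substrate is added for 15 min at room temperature and luciferase measured over 15 sec. Cells were seeded at 1,000/well and pre-cultured 4 h.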
FMDV inh – blocks foot and mouth disease virus; Potency, µM (doses to about 57.9 µM), usual class: inhibitors; FMDV antiviral cell-based qHTS; AID 1159524; actives 1.2% (n = 410,000); calls by dose curve; tested in HEK293T cells; note: read-out not given here; nearly all actives have a fitted effect of over 45% in size
CHX counter – counter-screen for Shiga toxin inhibitors: cycloheximide protein synthesis inhibition | cell reporter, cycloheximide protein synthesis inhibition counterscreen | max response, % | actives 12% (n = 300,000) | AID 2314; in the data active = max response mostly above about 13%, no sharp cut-off; inactive = mostly below about 14%; note: read at 38.3 µM for the half of the compounds with a filed dose
MARV entry inh – inhibitors of Marburg virus binding or cell entry; Marburg virus pseudotyped entry inhibition, cell reporter; actives 1.8% (n = 300,000); AID 540276; Potency, µM (titrated, usually from 37.8 µM), most hits filed as inhibitors; calls by dose curve; tested in HEK293 cells
Shiga toxin inh – inhibitors of Shiga toxin in Vero cells. inhibition, % at 38.7 µM. Vero cells, Shiga toxin protein synthesis inhibition reporter. actives 9.2% (n = 290,000); in the data active = inhibition mostly above about 28%, no sharp cut-off; inactive = mostly below about 43%
LASV entry inh – inhibitors of Lassa virus binding or cell entry; Lassa virus pseudotype entry inhibition, cell reporter; Potency, µM (highest dose often 37.9 µM), hits mostly inhibitors; actives 1.2% (n = 300,000); calls by dose curve; tested in HEK293 cells; note: nearly all actives have a fitted effect of over 50% in size
Large screens that a line does not name were inactive; ! = a repeat was not active. An excerpt weighted towards active compounds, which were near 13% of everything screened.

CCN(CCn1cccn1)C(=O)CCc1nnc(C2CCCCC2)o1	CHX counter 12, Shiga toxin inh 38 (no result: MARV entry inh, LASV entry inh)
CCN(Cc1ccncc1)C(=O)CCc1nnc(CCC2CCCCC2)o1	CHX counter 23, Shiga toxin inh 39
O=C(O)c1cc(C2CC2)nn1-c1ccccc1	none
CCOC(=O)c1cnn(-c2nc(SC)nc3sc4c(c23)CCC4)c1N	none
O=C(c1ccc(Br)cc1)c1cn[nH]c1-c1ccccc1O	MARV entry inh inconclusive, LASV entry inh inconclusive
CCCCNC(=O)C1(C)CCCCN1C(=O)c1ccc(F)cc1Cl (centres undefined)	none (no result: HCV inhibitor, CHX counter, MARV entry inh, Shiga toxin inh, LASV entry inh)
S=C1NNC2(NN1)C1CC3CC(C1)CC2C3	CHX counter 32, Shiga toxin inh 45
O=C(OCC(=O)N1CCOCC1)c1ccccc1Cc1ccccc1	CHX counter 39, Shiga toxin inh 60 (no result: MARV entry inh, LASV entry inh)
Cc1ccc(-c2cc(N)n(-c3ccccc3)n2)cc1	CHX counter 66, Shiga toxin inh 80
CCc1nc2ccc(C(=O)NCc3ccccc3OC)cn2c1N(C)C(=O)Cc1ccccc1	none (no result: HCV inhibitor, CHX counter, MARV entry inh, Shiga toxin inh, LASV entry inh)
O=C1C=C(NNC(=O)c2cccnc2)CC(c2ccco2)C1 (centres undefined)	none (no result: MARV entry inh, LASV entry inh)
Cc1csc(NC(=O)c2ccc(Br)s2)n1	CHX counter 42.6, MARV entry inh inconclusive, Shiga toxin inh 136.5, LASV entry inh inconclusive
COc1cccc(C(=O)Nc2cccc3ccccc23)c1OC	HCV inhibitor inconclusive, CHX counter 20, MARV entry inh 8.9µM, Shiga toxin inh 27, LASV entry inh inconclusive
O=C(N/N=C\c1c(O)ccc2ccccc12)c1ccc(O)cc1	HCV inhibitor inconclusive (no result: MARV entry inh, LASV entry inh)
COc1ccccc1CN(C)C(=O)c1cccc(S(=O)(=O)N2CCCC2)c1	none (no result: CHX counter, MARV entry inh, Shiga toxin inh, LASV entry inh)
COc1ccc(-c2nc(CS(=O)CC(=O)NC3CCCC(C)C3C)c(C)o2)cc1OC (centres undefined)	none (no result: MARV entry inh, LASV entry inh)
COc1ccc(-c2nnc3sc(COc4ccc(C)cc4)nn23)cc1	LASV entry inh 12.6µM
N#Cc1c(N)nc2c(c1N)CC(COc1ccccc1)O2 (centres undefined)	CHX counter 37.3, MARV entry inh inconclusive, Shiga toxin inh 52.5
CNC(=O)CN(c1cc(OCCOC)c(Cl)cc1Cl)S(=O)(=O)c1ccc(OC)cc1	none
COc1cc(NC(=O)c2ccc(Cl)cc2)c2ncccc2c1	HCV inhibitor inconclusive (no result: MARV entry inh, LASV entry inh)
CCC(=O)Nc1c(-c2ccc3ccccc3c2)nc2ccccn12	CHX counter 37.8 (no result: MARV entry inh, LASV entry inh)
Cc1nn(C(C)C)c(C)c1CN1CCC(C(=O)Nc2cccc(-c3cccc(F)c3)c2)CC1	HCV inhibitor 10µM (no result: MARV entry inh, LASV entry inh)
CCOc1ccc2cc(C(=O)NCc3ccccc3)c(=N)oc2c1	none
COCCCNC(=O)c1cc2c(-c3cccc(OC)c3)nn(C)c2s1	MARV entry inh inconclusive, LASV entry inh inconclusive
COc1cccc(NC(=O)c2cccs2)c1	CHX counter 54.0, Shiga toxin inh 134.8
CN(C(=O)c1ccc(Cl)cc1)C1=CCCCC1CCC#N (centres undefined)	MARV entry inh inconclusive
CCOc1cc(NC(=S)NCc2ccco2)c(OCC)cc1NC(=O)CC	none
Cc1ccc(NC2=C(N3CCOCC3)C(=O)c3ccccc3C2=O)cc1	HCV inhibitor inconclusive, CHX counter 47, MARV entry inh inconclusive, Shiga toxin inh 72, LASV entry inh inconclusive (no result: FMDV inh)
Cc1ccnc(NC(=O)CCCc2ccccc2)c1	CHX counter 57.9, MARV entry inh inconclusive, Shiga toxin inh 74.4
CNNC(=S)NCCC1=CCCCC1	CHX counter 16 (no result: MARV entry inh, LASV entry inh)
CCC(c1nnnn1CS(=O)(=O)c1ccc(C)cc1)N1CCN(c2nc3ccccc3s2)CC1 (centres undefined)	HCV inhibitor inconclusive, MARV entry inh 8.2µM, LASV entry inh inconclusive (no result: FMDV inh)
Clc1cnc(Oc2ccc(Oc3ncc(Cl)cc3Cl)cc2)c(Cl)c1	MARV entry inh 1µM!, LASV entry inh inconclusive
O=C(Cc1cccs1)NCc1ccccc1Br	CHX counter 36.5, Shiga toxin inh 62.8 (no result: MARV entry inh, LASV entry inh)
CCC(C)c1ccccc1NC(=O)COC(=O)c1ccc(N2CCCC2)c([N+](=O)[O-])c1 (centres undefined)	none
Cc1cccc(-c2cc(N)n(-c3ccccc3)n2)c1	CHX counter 45, MARV entry inh inconclusive, Shiga toxin inh 65, LASV entry inh inconclusive
CC1CCCN(C2=C(NS(=O)(=O)c3ccc(Cl)cc3)C(=O)c3ccccc3C2=O)C1 (centres undefined)	CHX counter 22, MARV entry inh inconclusive, Shiga toxin inh 40, LASV entry inh inconclusive
COc1ccc(NC(=S)NC(NC(=O)c2cccc(C)c2)C(Cl)(Cl)Cl)c([N+](=O)[O-])c1 (centres undefined)	HCV inhibitor inconclusive, MARV entry inh inconclusive, LASV entry inh inconclusive
CC(C)(CO)CNC(=O)CCc1nnc(Cc2ccc(-c3ccccc3)cc2)o1	none
CCC[N+]12CCC(CC1)C(=C(c1ccccc1)c1ccccc1)C2	none
COc1cc(CN2CCCC(C)C2)ccc1OCc1ccccc1 (centres undefined)	CHX counter 17, MARV entry inh inconclusive, Shiga toxin inh 36
N#Cc1ccc(-c2nc3c4ccccc4ccn3c2Cc2ccsc2)cc1	none (no result: HCV inhibitor, CHX counter, MARV entry inh, Shiga toxin inh, LASV entry inh)
CCC(NC(=O)c1ccccc1NC(=O)C(C)(C)C)C(=O)N1CCCC1 (centres undefined)	none
Cc1cc(NC(=O)CCC(=O)NNC(=O)c2ccc(C(C)(C)C)cc2)no1	CHX counter 35.6, MARV entry inh inconclusive, Shiga toxin inh 80.0
CC1(C)CC(C)(O)N(Cc2ccccc2)C(=S)N1 (centres undefined)	none
CC1CCCCC1NC(=O)/C(C#N)=C/c1ccc2c(c1)OCCO2 (centres undefined)	Shiga toxin inh 39
CCOC(=O)C(=O)Nc1cc(C(=O)OC)cc(C(=O)OC)c1	none (no result: MARV entry inh, LASV entry inh)
Cc1ccc(NC(=S)NCCc2c[nH]c3ccccc23)cc1	HCV inhibitor inconclusive, CHX counter 15
Cc1ccc(S(=O)(=O)N(C)C)cc1NC(=O)COC(=O)CCNS(=O)(=O)c1ccccc1	none (no result: CHX counter, Shiga toxin inh)
Oc1c(Br)cc(Br)cc1CNc1cnc2ccccc2c1	none (no result: MARV entry inh, LASV entry inh)
CCN(CC)S(=O)(=O)c1ccc(S(=O)(=O)N2CCCC2C(=O)O)cc1 (centres undefined)	none
COc1ccc(-c2c(-c3ccc(OC)c(C)c3O)n[nH]c2C)cc1	LASV entry inh inconclusive
Cc1cn(C2CC(O)C(O)C(CO)O2)c(=O)[nH]c1=O (centres undefined)	none (no result: HCV inhibitor, CHX counter, MARV entry inh, Shiga toxin inh, LASV entry inh)
O=C1CCCc2cc(S(=O)(=O)N3CCCC(C(=O)Nc4ccc(F)c(Cl)c4)C3)ccc2N1 (centres undefined)	FMDV inh 32µM (no result: HCV inhibitor, CHX counter, MARV entry inh, Shiga toxin inh)
Cc1ccc(S(=O)(=O)NC(=O)NC(C)Cc2ccccc2)cc1 (centres undefined)	CHX counter 20, LASV entry inh inconclusive
COc1cccc(CN(C)C(=O)c2cc(COc3ccc4ncccc4c3)on2)c1	HCV inhibitor 5.6µM, FMDV inh 11µM, LASV entry inh inconclusive
COc1ccc(NC(=S)NNc2ccc(C(=O)O)cc2)cc1	FMDV inh inconclusive, CHX counter 42, MARV entry inh inconclusive
Cc1noc(C)c1COC(=O)c1ccc(-c2nc3ccccc3s2)s1	CHX counter 18, Shiga toxin inh 73, LASV entry inh inconclusive
C/C(=N\NC(=O)c1c(C)nc2ccccn12)c1ccc(N2CCOCC2)cc1	CHX counter 27.5
C/C(=N\NC(=O)CCC(=O)Nc1ccc(C)c(C)c1)C1CC1	none (no result: MARV entry inh, LASV entry inh)
COC(=O)c1ccc2c(=O)[nH]c(CCl)nc2c1	HCV inhibitor inconclusive, FMDV inh inconclusive, MARV entry inh 13µM, LASV entry inh inconclusive
